A selection: hits, their analogues and other compounds. The true share with any hit is near 1.6%.
KCNQ2 pot – potentiators of rat KCNQ2 potassium channel; 310,000 compounds, 0.54% hits; CHO-K1 KCNQ2, FluxOR thallium flux fluorescence; stronger effect = higher value; Potassium voltage-gated channel subfamily KQT member 2 (Rattus norvegicus), O88943; B-score at 10 µM; AID 2239, 2010;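 active means fluorescence ratio B-score at least 3 SD of library B-scores, with initial fluorescence B-score within 3 of them, cut at about 5.3 in these data; same plate scores as AID 2156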;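 further: B-score of peak minus minimum over baseline fluorescence ratio after K+ and Tl+ stimulus; positive B-score means potentiation of KCNQ2 with more thallium influx and brighter signal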
KCNQ2 inh – rat KCNQ2 potassium channel inhibitors, primary screen, cell-based, CHO-K1, FluxOR thallium flux, B-score; Potassium voltage-gated channel subfamily KQT member 2 (Rattus norvegicus), O88943; 20 min; stronger effect = lower value; B-score at 10 µM; 310,000 compounds, 1.1% hits;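 active means fluorescence ratio B-score at most minus 3 library SDs, with starting brightness B-score within 2 library SDs, cut at about -5.5 in these data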
Kir21 conf inh – mouse Kir2.1 channel blockers, retest, confirmation, cell-based, FluxOR thallium flux, duplicate; shares compounds with KCNQ2 pot; 2,300 compounds, 41% hits; AID 2032, 2009; Tl flux remaining, % of negative control (stronger effect = lower value), % at 10 µM; Kir2.1-expressing cells, FluxOR thallium flux fluorescence; stronger effect = lower value;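 active means Primary-screen hit whose thallium flux fell at least 3 control SD below untreated wells in both duplicates, with normal baseline fluorescence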
HEK293 ctr – counter-screen for Kir2.1 inhibitors: effect in parental HEK293 cells. shares compounds with KCNQ2 pot. FluxOR thallium flux fluorescence; 0% = unstimulated blank wells. FluxOR signal as % of negative control (100 = no effect), % at 10 µM. 2,300 compounds, 19% hits;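 active means dye signal at least 3 control SD above or below untreated wells in both duplicates, raw fluorescence within 3, either direction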;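 further: percent is based on the flux ratio of peak minus minimum fluorescence over baseline F0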
CHO-K1 Tl ctr – nonspecific thallium flux increase in parental CHO-K1, confirmation, counter-screen for KCNQ2 potentiator project, cell-based, FluxOR thallium flux, duplicate. shares compounds with KCNQ2 pot. parental CHO-K1 cells, FluxOR thallium flux fluorescence; zero = vehicle mean+3SD, 100% = vehicle-minus-blank window. activity increase over 3SD of controls, % at 10 µM. 1,200 compounds, 43% hits. AID 2282, 2010;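 active means signal rise of at least 3 SD above the untreated control mean, in both duplicate wells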;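 further: counter screen of KCNQ2 potentiator hits so any rise reflects channel-independent effects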
KCNQ1 sel pot – human KCNQ1 channel potentiation off-target, confirmation, selectivity assay for KCNQ2 potentiator project, cell-based, CHO, FluxOR thallium flux; AID 2283, 2010; 1,200 compounds, 28% hits; CHO KCNQ1 stable, FluxOR thallium flux fluorescence; beyond 3SD, as % of vehicle-control signal; activation over 3SD threshold, % at 10 µM; shares compounds with KCNQ2 pot;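 active means fluorescence ratio rise of at least 3 SD of vehicle wells above their mean, in both replicate wells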
KCNQ2 pot confirm – rat KCNQ2 channel potentiators, confirmation, cell-based, CHO, FluxOR thallium flux, duplicate; potentiation, less the hit threshold, % at 10 µM; AID 2287, 2010; 1,200 compounds, 68% hits; shares compounds with KCNQ2 pot; CHO-KCNQ2 cells, FluxOR thallium flux fluorescence;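 active means fluorescence ratio rising 3 SD or more over the vehicle control mean in both replicates, plus primary screen hit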;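 further: peak minus minimum thallium fluorescence divided by baseline after K/Tl stimulus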
Kir2-1 sel – mouse Kir2.1 channel activation off-target, confirmation, selectivity assay for KCNQ2 potentiator project, cell-based, HEK293, FluxOR thallium flux; activity over 3SD threshold, % at 10 µM; 1,200 compounds, 2% hits; shares compounds with KCNQ2 pot; HEK293 Kir2.1, FluxOR thallium flux fluorescence;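 active means fluorescence ratio rise of at least 3 SD above the vehicle-control mean, seen in both replicates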
KCNQ2 W236L MoA – potentiators of retigabine-insensitive KCNQ2 W236L, mechanism study for KCNQ2 potentiator project, cell-based, rat KCNQ2 W236L, CHO, automated patch clamp; shares compounds with KCNQ2 pot; automated patch clamp current; current increase over 3SD of negative controls (%), stronger effect = higher value, % at 25 µM; 940 compounds, 10% hits; AID 2558, 2010;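 active means current increase at least 3 SD of the untreated controls above them in both duplicate recordings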
Each line names hits and unclear results; the compound was inactive in the other large screens (follow-up assays come after a bar, where shown).

CNCCCCOc1ccccc1Cc1ccccc1	none (no result: KCNQ2 pot) | Kir21 conf inh 28% | HEK293 ctr inactive
CC1(CCc2ccccc2)NC(=S)N(c2ccc(Cl)cc2)N1 (configuration not stated)	none (no result: KCNQ2 pot)
N#Cc1c(/N=C/c2cccnc2)sc2c1CCCC2	none
Oc1ccc(N=Nc2cccc(Cl)c2)cc1C=Nc1ccc(N2CCOCC2)cc1	none
CCOc1ccc2c(c1)C(C)=CC(C)(C)N2S(=O)(=O)c1ccc(F)cc1	none (no result: KCNQ2 pot)
Cc1cccc(-c2noc(CN(C(=O)/C=C/c3ccccc3Cl)C(C)C)n2)c1	none (no result: KCNQ2 pot)
Oc1ccc(CN2CCCCC2)c2cccnc12	none
O=c1cc(NC2CCCCC2)c2ccccc2o1	none
CC(=O)c1c(C)[nH]c(-c2ccccc2)nc1=S	KCNQ2 pot 6 | Kir21 conf inh inactive | HEK293 ctr 168% | CHO-K1 Tl ctr 41 | KCNQ1 sel pot inactive | KCNQ2 pot confirm inactive | Kir2-1 sel inactive | KCNQ2 W236L MoA inactive
N#Cc1nc(COc2ccc(F)cc2)oc1N1CCCC1	none (no result: KCNQ2 pot)
COc1ccc(C2(CNC(=O)c3ccccc3)CCCC2)cc1OC	none (no result: KCNQ2 pot)
COc1cc2cc(C(c3nnnn3C(C)(C)C)N3CCC(C)CC3)c(=O)[nH]c2cc1OC (configuration not stated)	none (no result: KCNQ2 pot)
Cc1c(C(=O)N2CCC(C(N)=O)CC2)oc2ccc(Br)cc12	none
COc1ccccc1NC(=S)NCCc1c[nH]c2ccccc12	none | Kir21 conf inh 72% | HEK293 ctr inactive
COc1cccc(CNc2ccc3[nH]c(=O)[nH]c3c2)c1OCc1ccc(F)cc1	none
CCc1ccc(NC(=O)COc2ccc(F)cc2C(=O)c2cnn(-c3ccccc3)c2)cc1	none (no result: KCNQ2 pot)
O=C(NC12CC3CC(CC(C3)C1)C2)c1cc(F)c(F)c(F)c1F	none (no result: KCNQ2 pot)
CN(c1ccccc1)c1ccc(/C=C/[N+](=O)[O-])cc1	none (no result: KCNQ2 pot) | Kir21 conf inh inactive | HEK293 ctr inactive
Cc1ccc(C2/C(=C(\O)c3ccc4c(c3)OCCO4)C(=O)C(=O)N2CC2CCCO2)cc1 (configuration not stated)	none (no result: KCNQ2 pot)
Cc1ccc(NC(=O)C(OC(=O)c2ccccc2Cl)c2ccccc2)cc1Cl (configuration not stated)	none (no result: KCNQ2 pot)
CNC(=O)CSc1nc2ccccc2c(=O)n1C1CCCCC1	none (no result: KCNQ2 pot)
CC(C)(Oc1ccc(Cl)cc1)C(=O)OCC(=O)NCCc1ccccc1	none | Kir21 conf inh 61.5% | HEK293 ctr inactive
Cc1onc(-c2ccccc2)c1CNS(=O)(=O)c1cccc(Cl)c1	none | Kir21 conf inh 58.0% | HEK293 ctr inactive
COc1cc(CN(C)CCc2ccccc2)ccc1OCc1ccccc1	none (no result: KCNQ2 pot) | Kir21 conf inh 16% | HEK293 ctr inactive
COc1ccc(CNC(=O)CN2C(=O)C(c3ccccc3)Oc3cccnc32)cc1 (configuration not stated)	none
O=C1NC(=S)S/C1=C\c1cc2ccccc2nc1N1CCCCC1	KCNQ2 pot 5.5 | Kir21 conf inh inactive | HEK293 ctr inactive | CHO-K1 Tl ctr 23 | KCNQ1 sel pot inactive | KCNQ2 pot confirm 21 | Kir2-1 sel inactive | KCNQ2 W236L MoA inactive

From PubChem BioAssay
